Measurements as given in PubChem BioAssay AID602281 (The Scripps Research Institute Molecular Screening Center, 2012).
Among all 360,000 compounds or so, about 2,900 (0.81%) were called active. Shown is part of a subset that was picked to be rich in actives. Values without a mark were called inactive.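 The calls were made as follows: active = inhibition above the mean inhibition across every tested compound plus 3 SD (cut at about 22% in these data); inactive = the rest.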

Target: Perilipin-5 (Homo sapiens) + 1-acylglycerol-3-phosphate O-acyltransferase ABHD5 (Homo sapiens) (UniProt Q00G26+Q8WTS1)
Sequence (Q00G26 whole entry, looked up): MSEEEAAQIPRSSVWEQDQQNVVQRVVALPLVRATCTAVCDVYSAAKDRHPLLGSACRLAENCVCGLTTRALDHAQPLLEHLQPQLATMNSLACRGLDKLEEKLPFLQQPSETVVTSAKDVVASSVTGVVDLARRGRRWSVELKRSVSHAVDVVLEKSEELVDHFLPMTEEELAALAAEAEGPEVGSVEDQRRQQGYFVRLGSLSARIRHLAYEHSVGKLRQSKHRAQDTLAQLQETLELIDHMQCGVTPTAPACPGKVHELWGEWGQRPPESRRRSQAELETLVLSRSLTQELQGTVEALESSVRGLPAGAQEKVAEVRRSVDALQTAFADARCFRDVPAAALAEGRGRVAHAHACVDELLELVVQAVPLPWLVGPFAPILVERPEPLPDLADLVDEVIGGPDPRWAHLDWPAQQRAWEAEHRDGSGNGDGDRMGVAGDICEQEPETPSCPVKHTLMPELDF
Sequence (Q8WTS1 whole entry, looked up): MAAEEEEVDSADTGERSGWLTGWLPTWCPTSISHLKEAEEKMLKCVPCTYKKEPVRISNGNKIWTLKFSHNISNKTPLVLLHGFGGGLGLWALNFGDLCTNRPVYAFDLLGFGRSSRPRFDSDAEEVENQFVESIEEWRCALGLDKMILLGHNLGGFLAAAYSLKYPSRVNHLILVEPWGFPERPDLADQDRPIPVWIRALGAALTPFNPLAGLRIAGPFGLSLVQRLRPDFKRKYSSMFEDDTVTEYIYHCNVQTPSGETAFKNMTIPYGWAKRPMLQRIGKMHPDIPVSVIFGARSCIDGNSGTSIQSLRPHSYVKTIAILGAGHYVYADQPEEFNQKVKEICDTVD
Test: blockers of ABHD5 binding to perilipin-5 – cell lysate, split luciferase complementation, luminescence, primary screen (AID 602281);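 also: 0% = DMSO only wells and the 100% control is not disclosed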
Settings: Split G. princeps luciferase complementation, 4 h, at 4 µM, hits give high values

Question: CCOc1ccccc1NC(=O)CCc1nnc2ccc(NCc3ccco3)nn12 was tested. Which inhibition did it give?
Answer: 16.7%

Question: COc1ccccc1NC(=O)COC(=O)Cc1ccc(S(=O)(=O)N2CCCCC2)s1 was tested. Which inhibition did it give?
Answer: 0.2%

Question: With Nc1cc(N2CCCCCC2)c2nonc2c1[N+](=O)[O-] as the compound, how does the inhibition read?
Answer: 3.02%

Question: Which inhibition does the source give for CCNC(=O)CC1C(=O)N(c2ccc(OC)cc2)C(=S)N1CCc1ccncc1 (centres undefined) here?
Answer: 2.72%

Question: With CCC(C(=O)NC(C)(C)C)n1c(-c2ccccc2)nc2ccccc21 (centres undefined) as the compound, how does the inhibition read?
Answer: 9.54%

Question: For COC(=O)c1ccc2nc(-c3ccc(C)cc3)c(Cc3ccc(OC)cc3C)n2c1, which inhibition is on record?
Answer: 0.21%

Question: Which inhibition does the source give for Cc1cc(C)c(NC(=O)CN2C(=O)NC(Cc3ccccc3)C2=O)c(C)c1 (centres undefined) here?
Answer: 3.3%

Question: With COC(=O)CCCC1=CC2=C(c3ccccc3)C(=O)C(C)(OC(=O)C3CCCC3)C(=O)C2=CN1c1ccc(OC)cc1 (centres undefined) as the compound, how does the inhibition read?
Answer: 3.52%

Question: Which inhibition does the source give for Cc1ccc(OCC(=O)c2cc(C)n(Cc3ccco3)c2C)c([N+](=O)[O-])n1 here?
Answer: 4.39%

Question: With CCCC/C=C/c1cccc2nncn12 as the compound, how does the inhibition read?
Answer: -0.29%

Question: Which inhibition does the source give for NC(=S)Nc1c(Cl)cccc1Cl here?
Answer: -3.54%

Question: COC(=O)c1c(C)oc2ccc(N(C(=O)Oc3ccccc3)S(=O)(=O)c3ccccc3)cc12 was tested. Which inhibition did it give?
Answer: -1.45%

Question: For COC(=O)/C=C\C(=O)Nc1cccc([N+](=O)[O-])c1, which inhibition is on record?
Answer: 41% (active)

Question: Which inhibition does the source give for COC(=O)[C@@]1(Cc2ccc(OC)cc2)[C@H]2c3cc(C(=O)N4CCCC4)n(Cc4ccc(OC(F)(F)F)cc4)c3C[C@H]2CN1C(=O)c1ccccc1 here?
Answer: 18.3%

Question: How did the inhibition turn out when COc1ccc(S(=O)(=O)N2CCN(C(=O)NC3CCCCC3)CC2)cc1 was run?
Answer: -2.23%

Question: For N#CCOc1ccc(C2=NO[C@@H]3[C@@H]4C[C@@H]([C@H]5C(=O)N(c6ccc7c(c6)OCO7)C(=O)[C@@H]45)[C@H]23)cc1, which inhibition is on record?
Answer: -3.78%

Question: With O=C(O)c1cnn2c(C(F)(F)F)cc(-c3ccccc3)nc12 as the compound, how does the inhibition read?
Answer: 6.31%

Question: For CC1Cc2[nH][nH]c(=O)c2C(C2CCCC2)O1 (centres undefined), which inhibition is on record?
Answer: 8.22%

Question: With Cc1ccc(-c2nnc(C)c(N3CC(C)OC(C)C3)n2)cc1 (centres undefined) as the compound, how does the inhibition read?
Answer: -1.84%

Question: Which inhibition does the source give for O=C1/C(=C\c2ccc([N+](=O)[O-])cc2)CS(=O)(=O)C/C1=C/c1ccc([N+](=O)[O-])cc1 here?
Answer: 76.2% (active)

Question: With CCc1ccc(-c2cc(C)no2)cc1S(=O)(=O)NCCc1ccc(S(N)(=O)=O)cc1 as the compound, how does the inhibition read?
Answer: -2.59%

Question: Which inhibition does the source give for O=C(Nc1nccs1)C1CCN(S(=O)(=O)c2ccc(Cl)c(C(F)(F)F)c2)CC1 here?
Answer: -4.59%

Question: For COc1ccccc1C(=O)Nc1nc2nc(-c3ccccc3)cc(=O)n2[nH]1, which inhibition is on record?
Answer: -1.37%

Question: CC(C)(C)C1C/C(=C/c2ccco2)C(=O)/C(=C/c2ccco2)C1 (centres undefined) was tested. Which inhibition did it give?
Answer: 52.8% (active)

Question: Cc1ccn2cc(-c3nonc3C)cc2c1 was tested. Which inhibition did it give?
Answer: -1.69%

Question: Which inhibition does the source give for O=C(NC1CCCCCCC1)c1cccs1 here?
Answer: -5.96%

Question: Which inhibition does the source give for O=C(CSC1=NS(=O)(=O)c2cc(F)ccc2N1)Nc1ccccc1F here?
Answer: -1.35%

Question: With CCO[C@H]1OC(C(=O)Nc2ccccc2)=C[C@@H](C2CC2)[C@@H]1CCCO as the compound, how does the inhibition read?
Answer: -3.76%

Question: Cc1cccc(C=CC(=O)c2ccc(Cl)cc2)c1 was tested. Which inhibition did it give?
Answer: 34.8% (active)

Question: Cc1ccc(C(c2sc3nc(C)nn3c2O)N2CCN(c3ccccc3)CC2)cc1 (centres undefined) was tested. Which inhibition did it give?
Answer: 2.33%

Question: Cc1ccn(C(CC(=O)c2ccc(Br)cc2)C(=O)O)n1 (centres undefined) was tested. Which inhibition did it give?
Answer: 33.3% (active)

Question: How did the inhibition turn out when Cc1cc2nc(-c3ccco3)c(Cc3cccc(F)c3)n2c(C)c1Br was run?
Answer: 23.1% (active)

Question: Which inhibition does the source give for COc1ccccc1C1/C(=C(/O)c2ccc(C)cc2)C(=O)C(=O)N1Cc1ccco1 (centres undefined) here?
Answer: 28.4% (active)

Question: How did the inhibition turn out when Cc1ccc(-n2c(SCC(=O)Nc3ncc(Cl)cc3Cl)nc3ccccc32)cc1 was run?
Answer: -7.45%

Question: Which inhibition does the source give for NC1=NC(=O)S/C1=C\c1ccc(O)cc1 here?
Answer: 7.71%

Question: C=C1C(=O)[C@]23C[C@H]1CCC2[C@@]1(C)C(C[C@@H]3O)[C@](C)(C(=O)O)CC[C@@H]1O (some centres undefined) was tested. Which inhibition did it give?
Answer: 36.1% (active)

Question: N#Cc1ccccc1S(=O)(=O)N1CCN(Cc2c(O)ccc3ccccc23)CC1 was tested. Which inhibition did it give?
Answer: 27.7% (active)

Question: Which inhibition does the source give for c1ccc(CC2CCN(c3nc4ccccc4n4cnnc34)CC2)cc1 here?
Answer: -9.78%

Question: O=C(CCl)Nc1ccc(Sc2ccc(NC(=O)CCl)cc2)cc1 was tested. Which inhibition did it give?
Answer: 28.2% (active)

Question: CCn1c(CNC(=O)c2ccc(OC)c(OC)c2)nnc1SCC(=O)Nc1ccccc1 was tested. Which inhibition did it give?
Answer: -3.29%

Question: C[C@H](CO)N1C[C@H](C)[C@@H](CN(C)Cc2ccc(-c3ccccc3)cc2)Oc2ccc(NC(=O)Cn3cnnn3)cc2C1=O was tested. Which inhibition did it give?
Answer: 1.64%

Question: With CC(C=Cc1ccccc1)=NNS(=O)(=O)c1ccc([N+](=O)[O-])cc1 as the compound, how does the inhibition read?
Answer: 1.47%

Question: How did the inhibition turn out when O=C(CSc1nnc(CNC(=O)c2ccc(F)cc2)o1)Nc1ccc2c(c1)OCO2 was run?
Answer: -2.58%

Question: For COc1ccc(-c2cc3n(n2)CCc2nc4ccccc4n2-3)cc1, which inhibition is on record?
Answer: 5.6%

Question: Which inhibition does the source give for O=C(Nc1ccccc1C(F)(F)F)N1CCCC1c1cccnc1 (centres undefined) here?
Answer: 11.2%

Question: Which inhibition does the source give for CCOC(=O)[C@]12CCCC=C1N(Cc1ccc3c(c1)OCO3)C(=O)[C@H](CC(=O)N1CCN(C(=O)c3ccco3)CC1)C2 here?
Answer: 5.36%

Question: For CSc1nccc(NC(=O)c2ccc(C(C)(C)C)cc2)n1, which inhibition is on record?
Answer: -0.98%

Question: How did the inhibition turn out when CN(C)C(=O)c1ccc(NC(=O)c2ccccc2-c2ccccc2)cc1 was run?
Answer: 2.67%

Question: Which inhibition does the source give for CCN1C(=O)/C(=C2\SC(N3CCCCC3)=NC2=O)c2ccccc21 here?
Answer: -2.55%

Question: Which inhibition does the source give for O=S(=O)(Nc1nccs1)c1ccc2c(c1)OCCO2 here?
Answer: -5.22%

Question: How did the inhibition turn out when N#Cc1ccc(C(=O)OCC(=O)NC(=O)NC2CCCCC2)cc1 was run?
Answer: -1.6%

Question: With C#CCOCCOCCOCCNc1nc(N2CCN(C(=O)CCCCCCCCCCNC(=O)Cn3cc(CCCCCN)nn3)CC2)nc(N2CCN(C(=O)CCCCCCCCCCNC(=O)[C@H](CO)n3cc(CCCSC)nn3)CC2)n1 as the compound, how does the inhibition read?
Answer: 44% (active)

Question: COc1ccc(C(C[N+](=O)[O-])n2nc(C)cc2C)cc1 (centres undefined) was tested. Which inhibition did it give?
Answer: 54.3% (active)

Question: How did the inhibition turn out when Cc1cc(C)cc(C(=O)NC(CC(N)=O)c2ccc(N3CCC(N4CCCCC4)CC3)c([N+](=O)[O-])c2)c1 (centres undefined) was run?
Answer: -0.26%

Question: For CC(C)(O)C#Cc1ccc(CN2CCC(CO)(CCc3ccccc3)CC2)cc1, which inhibition is on record?
Answer: -5.13%

Question: Which inhibition does the source give for COc1cc(C(O)c2nc(-c3cccc(C(=O)O)c3)cs2)ccc1F (centres undefined) here?
Answer: 7.06%

Question: With O=C(CSc1nc(C2CC2)nc2ccccc12)Nc1cccc(O)c1 as the compound, how does the inhibition read?
Answer: -2.61%

Question: Cc1ccc(S(=O)(=O)N2CCC(C(=O)N[C@@H](C)C(=O)NCCc3ccccc3)CC2)cc1 was tested. Which inhibition did it give?
Answer: -6.43%

Question: Which inhibition does the source give for Cc1[nH]c(C)c(S(=O)(=O)N2CCN(c3cccc(C(F)(F)F)c3)CC2)c1C(=O)N1CCCCC1 here?
Answer: -3.87%

Question: How did the inhibition turn out when COC(=O)C[C@H]1C[C@@H]2c3cc(N(C)C)ccc3O[C@@H]2[C@H](CO)O1 was run?
Answer: 0.67%

Question: With CCN(CCCNC(=O)c1ccc2c(c1)NC(=O)CN2C)c1cccc(C)c1 as the compound, how does the inhibition read?
Answer: 76.6% (active)

Question: For CCCCN1C(N)=NC[C@@H]1Cc1ccccc1, which inhibition is on record?
Answer: 4.61%

Question: COc1ccc(CN2CCN(Cc3cn(C)nc3-c3ccccc3)CC2CCO)c(C)c1C (centres undefined) was tested. Which inhibition did it give?
Answer: 8.28%

Question: COc1ccccc1C(=O)c1ccccc1C(=O)c1ccccc1 was tested. Which inhibition did it give?
Answer: -6.91%

Question: With O=C(Nc1ccc(S(=O)(=O)N2CCOCC2)cc1)C1CCN(S(=O)(=O)c2ccc(Cl)cc2)CC1 as the compound, how does the inhibition read?
Answer: -0.02%

Question: For COc1ccc(CCNC(=O)CN(c2ccccc2)S(C)(=O)=O)cc1OC, which inhibition is on record?
Answer: 6.8%

Question: How did the inhibition turn out when CCOc1cc(S(=O)(=O)NCc2ccc3c(c2)OCO3)ccc1F was run?
Answer: -2.91%

Question: CC(OC(=O)CCCOc1ccccc1)C(=O)Nc1ccc(Cl)cn1 (centres undefined) was tested. Which inhibition did it give?
Answer: -0.81%

Question: CCOC(=O)/C(=C\c1ccc([N+](=O)[O-])cc1)C(=O)c1cc(C(C)=O)c(Nc2ccccc2)s1 was tested. Which inhibition did it give?
Answer: -2.52%

Question: With NC(=O)c1ccccc1N=Cc1ccc2ccccc2c1 as the compound, how does the inhibition read?
Answer: 2.42%

Question: With Cc1ccc(C(=O)Cc2nnc(C)s2)cc1 as the compound, how does the inhibition read?
Answer: 10.8%

Question: For CC1(C)CC(=O)C=C(c2cccc3c2Oc2ccccc2S3)C1, which inhibition is on record?
Answer: -12.2%

Question: Which inhibition does the source give for Cn1c(SCC(=O)NC2CCCCC2)nnc1-c1cc2ccccc2o1 here?
Answer: -2.37%

Question: How did the inhibition turn out when FC(F)(F)c1cc(-c2ccco2)nc(NCc2ccc(Cl)cc2)n1 was run?
Answer: -5.83%

Question: For COCCN1CCn2c(nc3cc(NS(C)(=O)=O)ccc32)C1, which inhibition is on record?
Answer: 3.04%

Question: Which inhibition does the source give for Nn1c(SCc2ccccc2)nnc1C1CCCCC1 here?
Answer: 7.84%

Question: How did the inhibition turn out when Cc1ccc(S(=O)(=O)N(C)C)cc1NC(=O)c1n[nH]c(=O)c2ccccc12 was run?
Answer: 5.24%

Question: For COC1=NC2=NCCN2C(OC)=N1, which inhibition is on record?
Answer: 7.21%

Question: With CC(=O)Nc1ccc(C(=O)/C=C/c2ccc[nH]2)cc1 as the compound, how does the inhibition read?
Answer: 11.6%

Question: Which inhibition does the source give for O=C1CCCC(O)=C1N=Nc1ccc2ncsc2c1 here?
Answer: -5.19%

Question: With CCC(C)NC(=O)C1CCC(=O)N1Cc1ccc(C)cc1 (centres undefined) as the compound, how does the inhibition read?
Answer: 2%

Question: CC1(C(=O)NS(=O)(=O)c2ccccc2)CCN1C(=O)C/C=C/c1ccccc1 (centres undefined) was tested. Which inhibition did it give?
Answer: 11%

Question: For Cc1c(C)c2c(OCC(=O)N[C@@H](C(=O)O)c3ccccc3)cc3c(c2oc1=O)CCC(C)(C)O3, which inhibition is on record?
Answer: 9.96%

Question: Which inhibition does the source give for CCN(CC)CCNS(=O)(=O)c1ccc(/C=C/C(=O)O)cc1 here?
Answer: 4.35%

Question: Which inhibition does the source give for O=S(=O)(/C=C/c1ccccc1)N1CCNCC1 here?
Answer: -10.8%

Question: Cc1nc(-c2ccccc2)sc1C(=O)/C=C/c1ccccc1 was tested. Which inhibition did it give?
Answer: 36% (active)

Question: For Cc1cc(C)cc(OCC(=O)NCc2cc(C)nc3ccccc23)c1, which inhibition is on record?
Answer: 0.84%

Question: Which inhibition does the source give for Cc1ccc(CS(=O)(=O)c2ncc(Cl)c(C(=O)Nc3nnc(C)s3)n2)cc1 here?
Answer: 43.2% (active)

Question: With Cn1cc(S(=O)(=O)N2CCN(c3ccc(F)cc3)CC2)c(=O)n(C)c1=O as the compound, how does the inhibition read?
Answer: 2.58%

Question: For O=C(c1ccc(Cl)c(S(=O)(=O)N2CCCCCC2)c1)N1CCN(c2ccc(O)cc2)CC1, which inhibition is on record?
Answer: 1.37%

Question: How did the inhibition turn out when O=C(NCCN1CCN(C(=O)c2cccc([N+](=O)[O-])c2)CC1)C(=O)NCc1ccc(Cl)cc1 was run?
Answer: 12.1%

Question: For O=[N+]([O-])/C=C/c1ccc2c(ccn2Cc2ccccc2)c1, which inhibition is on record?
Answer: 92% (active)

Question: For Fc1cccc(Cc2c(-c3cccc(Cl)c3)nc3ccc(Br)cn23)c1, which inhibition is on record?
Answer: -8.3%

Question: CC1(OC(=O)C2CCCC2)C(=O)C=C2C=C(c3ccc(C#N)cc3)OC=C2C1=O (centres undefined) was tested. Which inhibition did it give?
Answer: 22.6% (active)
